Laboratory results taken from PubChem BioAssay.
A number with no mark means an inactive call. A call without a number means that no potency is given here. For some assays here: Potency and affinity values are given separately. Calls of active or inactive are those of the source. Unless noted, no rule for the calls is given here.

What was measured:
[1] = antimalarial activity against Dd2 strain (AID 2302;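 active = growth inhibition above 50% at the single 2 µM test dose, taken to imply half-maximal potency below 2 µM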); conditions: P. falciparum Dd2 in RBCs, LDH growth readout, 72 h; at 2 µM; active compounds read high
[2] = human hepatoma cell viability loss – ATP luminescence, cytotoxicity control for P. falciparum antimalarial project, primary screen (AID 2303;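 active = inhibition above 50%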); conditions: HepG2 viability, 24-48 h, at 10 µM, active compounds read high
[3] = biological target: L-lactate dehydrogenase (Plasmodium falciparum (isolate CDC / Honduras)) (UniProt Q27743); assay: PfLDH activity inhibition – cell lysate, 3D7 strain, counter-screen for P. falciparum growth inhibition project (AID 2304); conditions: P. falciparum 3D7 crude extract, LDH APAD/NBT absorbance; at 2 µM; active compounds read high
Sequence of L-lactate dehydrogenase (Plasmodium falciparum (isolate CDC / Honduras)) (Q27743 whole entry, looked up): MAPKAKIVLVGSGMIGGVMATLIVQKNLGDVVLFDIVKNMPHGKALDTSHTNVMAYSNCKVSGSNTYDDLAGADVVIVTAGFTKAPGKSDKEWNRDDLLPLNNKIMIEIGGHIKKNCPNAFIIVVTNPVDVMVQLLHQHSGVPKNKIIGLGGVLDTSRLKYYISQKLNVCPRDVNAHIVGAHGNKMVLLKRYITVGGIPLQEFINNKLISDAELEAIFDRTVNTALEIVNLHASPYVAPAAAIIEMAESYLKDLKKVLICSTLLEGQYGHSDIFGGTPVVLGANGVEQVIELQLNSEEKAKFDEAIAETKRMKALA

[4] = inhibition of 3D7 malaria parasite growth – strain 3D7 (AID 2306); conditions: P. falciparum 3D7 erythrocytic growth, LDH absorbance, 72 h; at 2 µM; active compounds read high
[5] = biological target: Calcium-dependent protein kinase 1 (Plasmodium falciparum (isolate 3D7)) (UniProt P62344); assay: PfCDPK1 kinase inhibitors, biochemical, TCAMS library (AID 1159585; cut-off not given, nearly all actives have IC50 up to about 0.98 µM;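 also: inhibitors leave more ATP so luminescence rises with inhibition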); conditions: recombinant PfCDPK1, Kinase-Glo ATP depletion luminescence
Sequence of Calcium-dependent protein kinase 1 (Plasmodium falciparum (isolate 3D7)) (P62344 whole entry, looked up): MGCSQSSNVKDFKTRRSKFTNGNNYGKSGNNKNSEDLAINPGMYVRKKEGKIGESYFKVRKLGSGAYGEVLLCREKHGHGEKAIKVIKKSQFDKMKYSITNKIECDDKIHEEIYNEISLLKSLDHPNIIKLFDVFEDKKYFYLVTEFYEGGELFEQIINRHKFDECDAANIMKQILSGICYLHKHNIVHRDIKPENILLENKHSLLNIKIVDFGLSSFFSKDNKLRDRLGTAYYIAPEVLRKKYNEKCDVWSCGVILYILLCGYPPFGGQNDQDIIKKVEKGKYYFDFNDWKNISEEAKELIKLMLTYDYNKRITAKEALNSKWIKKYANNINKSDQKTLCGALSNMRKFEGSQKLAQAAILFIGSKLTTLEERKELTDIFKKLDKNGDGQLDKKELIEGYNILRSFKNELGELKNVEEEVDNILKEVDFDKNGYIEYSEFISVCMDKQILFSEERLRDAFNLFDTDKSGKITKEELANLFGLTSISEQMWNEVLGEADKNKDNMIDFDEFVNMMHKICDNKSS

[6] = biological target: Plasmodium falciparum protein kinase 6 (PK6, PF3D7_1337100) (UniProt Q8IDW1); assay: PfPK6 kinase inhibitors, biochemical, TCAMS library (AID 1159586); conditions: recombinant PfPK6, Kinase-Glo ATP depletion luminescence
Sequence of Plasmodium falciparum protein kinase 6 (PK6, PF3D7_1337100) (Q8IDW1 1-305): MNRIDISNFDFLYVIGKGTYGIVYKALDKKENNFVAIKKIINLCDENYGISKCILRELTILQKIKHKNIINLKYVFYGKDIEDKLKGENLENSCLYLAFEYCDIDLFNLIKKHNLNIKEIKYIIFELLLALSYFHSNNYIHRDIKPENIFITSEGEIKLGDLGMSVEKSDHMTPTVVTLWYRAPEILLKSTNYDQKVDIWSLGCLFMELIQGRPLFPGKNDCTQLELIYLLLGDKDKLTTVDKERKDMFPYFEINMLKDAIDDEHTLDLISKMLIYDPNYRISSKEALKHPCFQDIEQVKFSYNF

[7] = biological target: Protein kinase 7 (PK7), Plasmodium falciparum 3D7 (PF3D7_0213400) (UniProt Q7YTF7); assay: inhibition of Plasmodium PK7 catalytic activity – biochemical, TCAMS antimalarial set, Kinase-Glo luminescence (AID 1159587); conditions: recombinant PfPK7, Kinase-Glo ATP depletion luminescence
Sequence of Protein kinase 7 (PK7), Plasmodium falciparum 3D7 (PF3D7_0213400) (Q7YTF7 1-343): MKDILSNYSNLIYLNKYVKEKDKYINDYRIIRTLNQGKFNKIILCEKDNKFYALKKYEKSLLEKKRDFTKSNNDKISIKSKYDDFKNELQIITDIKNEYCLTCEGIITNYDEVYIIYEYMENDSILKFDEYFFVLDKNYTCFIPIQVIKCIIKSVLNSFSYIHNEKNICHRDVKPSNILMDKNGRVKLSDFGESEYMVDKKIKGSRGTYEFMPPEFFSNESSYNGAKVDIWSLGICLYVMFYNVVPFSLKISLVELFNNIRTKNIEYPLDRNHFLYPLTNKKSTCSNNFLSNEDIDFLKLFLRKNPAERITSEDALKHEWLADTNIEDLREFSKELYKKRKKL

[8] = biological target: Calcium-dependent protein kinase 4 (Plasmodium falciparum (isolate 3D7)) (UniProt Q8IBS5); assay: PfCDPK4 kinase inhibitors, biochemical, TCAMS library (AID 1159588; cut-off not given, nearly all actives have IC50 up to about 0.91 µM); conditions: recombinant PfCDPK4, Kinase-Glo ATP depletion luminescence
Sequence of Calcium-dependent protein kinase 4 (Plasmodium falciparum (isolate 3D7)) (Q8IBS5 whole entry, looked up): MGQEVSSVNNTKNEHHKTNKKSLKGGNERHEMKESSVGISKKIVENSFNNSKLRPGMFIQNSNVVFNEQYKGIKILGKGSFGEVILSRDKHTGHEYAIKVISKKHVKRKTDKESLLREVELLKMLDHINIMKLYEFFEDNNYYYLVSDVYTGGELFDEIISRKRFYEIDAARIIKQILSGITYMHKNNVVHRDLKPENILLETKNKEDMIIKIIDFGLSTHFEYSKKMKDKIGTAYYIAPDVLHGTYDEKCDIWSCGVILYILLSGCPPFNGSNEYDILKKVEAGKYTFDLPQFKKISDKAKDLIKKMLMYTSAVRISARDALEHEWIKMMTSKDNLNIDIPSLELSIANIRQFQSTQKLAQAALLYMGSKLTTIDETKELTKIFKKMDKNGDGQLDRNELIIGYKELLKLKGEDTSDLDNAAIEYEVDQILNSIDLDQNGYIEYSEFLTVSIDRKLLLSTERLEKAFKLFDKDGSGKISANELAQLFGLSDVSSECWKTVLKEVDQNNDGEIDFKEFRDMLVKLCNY

Row | Compound | growth inhibition [1] | inhibition [2] | inhibition [3] [%] | growth inhibition [4] | outcome [5] | outcome [6] | outcome [7] | outcome [8]
1 | CC(C)(C)c1nn(-c2ccccc2)c2[nH]c(=O)c(CNC3CCCCC3)cc12 | 76% (active) | 6% | 3 | 83% (active) | inactive | inactive | inactive | inactive
2 | O=C(c1ccc(Cl)c(Cl)c1)N1CCc2c([nH]c3ccccc23)C1CN1CCCC1 (stereo not given) | 16% | 83% (active) | 2 | 94% (active) | inactive | inactive | inactive | inactive
3 | Cc1cc(NCCc2ccccc2)nc(/N=C(\N)Nc2cccc(F)c2)n1 | -1% | -6% | -2 | 91% (active) | inactive | inactive | inactive | inactive
4 | CC(C)c1ccc(NC(=O)NCC2CCCN(CCCCCNC(=O)/C=C/c3ccc(Cl)c(Cl)c3)C2)cc1 (stereo not given) | 6% | 87% (active) | -13 | 98% (active) | inactive | inactive | inactive | inactive
5 | COc1ccc(-c2ccccc2CNC2Cc3ccccc3C2)cc1S(=O)(=O)NCCN1CCCC1 | 47% | 18% | -3 | 96% (active) | inactive | inactive | inactive | inactive
6 | CCCCCCC(C)c1cc(O)c2c(c1)OC(C)(C)C=C2c1ccncc1 (stereo not given) | 29% | -7% | 0 | 98% (active) | inactive | inactive | inactive | inactive
7 | COc1ccc(-c2ccc(NC(=O)c3ccc(Cl)cc3)cc2)cc1CN1CCCN(C)CC1 | 61% (active) | 27% | 2 | 93% (active) | inactive | inactive | inactive | inactive
8 | CC(C)(C)c1ccccc1OCCCON1C(N)=NC(N)=NC1(C)C | 98% (active) | 63% (active) | 5 | 95% (active) | inactive | inactive | inactive | inactive
9 | Cc1cnc(Nc2ccccc2)nc1N[C@@H](CCCN)C(=O)Nc1ccccc1 | 0% | -2% | -1 | 101% (active) | inactive | inactive | inactive | inactive
10 | CCOC(=O)c1ccc(N2CCN(c3cc(C)ccc3C)CC2)c(NC(=O)Nc2ccc(Cl)c(Cl)c2)c1 | 42% | 7% | -2 | 100% (active) | inactive | inactive | inactive | inactive
11 | Cc1[nH]c(C)c(-c2ccc(-c3ccc(C(F)F)cc3)nc2)c(=O)c1Cl | 96% (active) | 0% | -2 | 97% (active) | inactive | inactive | inactive | inactive
12 | COc1ccc(CN(C)CC(O)COc2ccc(NC(=O)c3cccc4c(=O)c5cccc(OC)c5[nH]c34)cc2)cc1OC (stereo not given) | 65% (active) | 72% (active) | -3 | 93% (active) | inactive | inactive | inactive | inactive
13 | CN(Cc1ccc(-c2ccc(C(F)(F)F)cc2)cc1)C(=O)Cn1c(CCc2cccc(F)c2F)nc(=O)c2ccc(N3CCN(CCN4CCCCC4)CC3)nc21 | 100% (active) | 100% (active) | 5 | 101% (active) | inactive | inactive | inactive | inactive
14 | CCc1ccc(CN2CCC(CNC(=O)c3cc(-c4cccc(Cl)c4)cs3)C2)cc1 (stereo not given) | 19% | 27% | 4 | 88% (active) | inactive | inactive | inactive | inactive
15 | COc1ccc2nccc([C@@H](O)CN3CCC(NCc4nc5c(OCc6ccccc6)cccc5[nH]4)CC3)c2c1 | 34% | 6% | 3 | 101% (active) | inactive | inactive | inactive | inactive
16 | CNC(=O)COc1cc(C)c(C2CCN(CCCCNC(=O)c3ccc(-c4ccc(C(F)(F)F)cc4)cc3)CC2)cc1C | 72% (active) | 38% | 4 | 100% (active) | inactive | inactive | inactive | inactive
17 | COc1cc2nc(N3CCC(CNC(=O)c4ccc(-c5ccccc5)cc4)CC3)nc(N)c2cc1OC | 92% (active) | 11% | -1 | 93% (active) | inactive | inactive | inactive | inactive
18 | NC1=NC(c2ccccc2)(c2ccccc2)C(=O)N1CCCCc1ccccc1 | 81% (active) | 14% | -2 | 96% (active) | inactive | inactive | inactive | inactive
19 | Clc1ccc2c(Cl)c(CNCCCNc3nc4ccccc4[nH]3)[nH]c2c1 | 7% | 38% | -1 | 101% (active) | inactive | inactive | inactive | inactive
20 | COc1ccc(OCC(=O)Nc2nc(-c3ccc(OC)cc3)c(C)s2)cc1 | 87% (active) | -3% | -6 | 100% (active) | inactive | inactive | inactive | inactive

Row | Compound | growth inhibition [1] | inhibition [2] | inhibition [3] [%] | growth inhibition [4] | outcome [5] | outcome [6] | outcome [7] | outcome [8]
21 | CN1CCN(CCCN(Cc2csc(-c3ccc(CNCc4ccccc4)cc3)n2)S(=O)(=O)c2ccccc2)CC1 | 78% (active) | 17% | 7 | 99% (active) | inactive | inactive | inactive | inactive
22 | Cc1c(C(=O)N2CCCC(C(F)(F)F)C2)sc2cccc(F)c12 (stereo not given) | 89% (active) | -4% | 1 | 99% (active) | inactive | inactive | inactive | inactive
23 | CN1CCC(c2c[nH]c3ccc(NC(=O)Nc4ccc(-c5ccncc5)cc4Cl)cc23)CC1 | 7% | 31% | 7 | 100% (active) | inactive | inactive | inactive | inactive
24 | CN(CCN)Cc1ccc(-c2ccc(-c3nc4ccc(C(F)(F)F)cc4[nH]3)s2)cc1 | 98% (active) | 37% | 2 | 98% (active) | inactive | inactive | inactive | inactive
25 | CC(C)Nc1ccc(Nc2ccnc3cc4ccccc4cc23)cc1 | 81% (active) | 37% | -3 | 100% (active) | inactive | inactive | inactive | inactive
26 | O=C(Nc1ccc2ccccc2c1)N(CCCn1ccnc1)Cc1csc(-c2ccc(CNCc3ccccc3)cc2)n1 | 53% (active) | 10% | 0 | 99% (active) | inactive | inactive | inactive | inactive
27 | Cc1ccc2[nH]c(-c3ccc(C(=O)NCc4ccc(Cl)c(Cl)c4)cc3)nc2c1C | 26% | 19% | 5 | 96% (active) | inactive | inactive | inactive | inactive
28 | CCN(CC)S(=O)(=O)c1ccc(C(C)NC(=O)c2ccccc2COc2ccccc2)cc1 (stereo not given) | 89% (active) | -3% | 4 | 100% (active) | inactive | inactive | inactive | inactive
29 | COc1ccc2ncc(F)c(CCN3CC[C@H](NC(=O)c4ccc5c(n4)NC(=O)CS5)[C@H](O)C3)c2n1 | 88% (active) | 20% | 0 | 88% (active) | inactive | inactive | inactive | inactive
30 | COc1ccc(CCN(C)CCc2ccc(NC(=O)c3cccc4c(=O)c5ccccc5sc34)cc2)cc1 | 33% | 24% | -2 | 95% (active) | inactive | inactive | inactive | inactive
31 | Fc1ccc2c(NN=Cc3ccccc3)ccnc2c1 | 99% (active) | 1% | 2 | 100% (active) | inactive | inactive | inactive | inactive
32 | CCCN1CCC2(CC1)NC(C(=O)NCCC(C)C)Cc1c2[nH]c2cc(Cl)ccc12 (stereo not given) | 0% | 13% | -3 | 86% (active) | inactive | inactive | inactive | inactive
33 | NC1=NC(CCc2ccccc2)N(c2ccccc2)C(N)=N1 (stereo not given) | 15% | 1% | -9 | 94% (active) | inactive | inactive | inactive | inactive
34 | Cc1ccc2c(-c3ccc([N+](=O)[O-])o3)cc(C)nc2c1 | 47% | 20% | 3 | 95% (active) | inactive | inactive | inactive | inactive
35 | O=S(=O)(NCCN1CCCC1)c1ccc(-c2ccc(CNCc3ccsc3)cc2)cc1 | 36% | 44% | -5 | 95% (active) | inactive | inactive | inactive | inactive
36 | O=C(Nc1ccc(F)cc1)NC1CCN(c2ccnc3ccccc23)C1 (stereo not given) | 2% | 9% | -2 | 92% (active) | inactive | inactive | inactive | inactive
37 | COc1ccc(NC(=O)[C@H](C)Nc2cc(C)nc(NCC3CCCCC3)n2)cc1 | 13% | 12% | -3 | 92% (active) | inactive | inactive | inactive | inactive
38 | COc1ccc2nc(C)cc(NN=Cc3ccccc3)c2c1 | 6% | 4% | 0 | 80% (active) | inactive | inactive | inactive | inactive
39 | Nc1nc(N)c2c(ccc3c2ccn3CC2CC2)n1 | 3% | 46% | -4 | 96% (active) | inactive | inactive | inactive | inactive
40 | COc1cc(Nc2nccc(N3CCC(NC(=O)Nc4cc(C)ccc4C)C3)n2)cc(OC)c1OC (stereo not given) | 52% (active) | 13% | 4 | 91% (active) | inactive | inactive | inactive | inactive
